# High-throughput results deposited in PubChem by Johns Hopkins Ion Channel Center.
# A selection: hits, their analogues and other compounds. The true share with any hit is near 2.3%.
# CHT allo act: allosteric activators of human choline transporter CHT; CHT-expressing cells, membrane potential dye, choline EC20; active compounds read high; LV-AA mutant CHT in HEK293 cells; B-score at 10 µM; 310,000 tested, 0.49% active; AID 488977;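 active means initial fluorescence not abnormally high and integrated response B-score, plate-corrected, over 3 SD above library mean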
# Target sequence (Q9GZV3 whole entry, looked up): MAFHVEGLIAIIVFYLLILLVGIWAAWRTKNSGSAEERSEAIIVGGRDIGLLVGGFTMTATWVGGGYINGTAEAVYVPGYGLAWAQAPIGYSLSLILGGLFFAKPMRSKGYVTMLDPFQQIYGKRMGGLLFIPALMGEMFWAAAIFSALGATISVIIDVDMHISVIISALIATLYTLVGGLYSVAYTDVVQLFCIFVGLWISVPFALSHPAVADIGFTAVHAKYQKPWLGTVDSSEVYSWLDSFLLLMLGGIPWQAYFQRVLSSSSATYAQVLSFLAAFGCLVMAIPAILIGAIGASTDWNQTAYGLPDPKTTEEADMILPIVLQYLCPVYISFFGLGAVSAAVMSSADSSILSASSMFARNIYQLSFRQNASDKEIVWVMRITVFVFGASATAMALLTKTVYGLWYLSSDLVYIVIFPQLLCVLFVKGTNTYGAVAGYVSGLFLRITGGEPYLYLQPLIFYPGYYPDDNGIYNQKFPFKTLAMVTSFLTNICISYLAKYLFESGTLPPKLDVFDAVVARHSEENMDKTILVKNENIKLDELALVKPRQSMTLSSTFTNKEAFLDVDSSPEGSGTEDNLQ
# CHT block: inhibitors of human choline transporter CHT | Q9GZV3 | CHT-expressing cells, membrane potential dye, choline response; active compounds read low | B-score at 10 µM | 310,000 tested, 0.86% active | AID 488975;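 active means B-score over 3 SD under the library average, and starting fluorescence ratio not unusually high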;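 further: choline stimulus applied at its EC90 after an EC20 pre-addition; B-score computed on integrated fluorescence ratio after choline addition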
# TMEM16A act: activates or potentiates the mouse TMEM16A chloride channel | Q8BHY3 | 340,000 tested, 0.3% active | B-score at 10 µM | HEK293 TMEM16A/YFP-H148Q/I152L, iodide quench fluorescence; active compounds read low;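 active means fluorescence-ratio B-score plate-corrected deviation score at least 3 library SD below zero, with starting fluorescence score within 5 deviations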;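 further: channel opened by trigger with iodide after compound preincubation; score built on the fluorescence ratio of max minus min over baseline; more negative score means more quench and so TMEM16A activation or potentiation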
# TMEM16A inh: mouse TMEM16A channel inhibition, primary screen. Q8BHY3. HEK293 TMEM16A/YFP iodide influx fluorescence, ionomycin. normalized B-score (activity score, 25-100; higher = stronger inhibition) at 10 µM. 310,000 tested, 1.2% active;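 active means ratio plate-corrected score three or more library SD toward inhibition, starting fluorescence score within five deviations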;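 further: score derived from kinetic fluorescence span divided by baseline fluorescence per well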
# CHT activ conf: confirmation of human choline transporter (CHT) activators | shares compounds with CHT allo act | CHT-expressing cells, membrane potential dye fluorescence (FDSS); % of choline EC20–EC90 response window; HEK293 expressing CHT LV-AA mutant; choline added at its EC20 | activation, % at 10 µM | 2,500 tested, 91% active;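 active means primary screen active, with duplicate mean activation above negative control mean plus 3 SD, cut at about 11% in these data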
# HEK293 MP dye: counter-screen for CHT activators: effect in parental HEK293 cells | shares compounds with CHT allo act | membrane potential dye fluorescence (FDSS); measured after EC20 choline addition | ratio readout change at 10 µM, hits read low | 2,500 tested, 62% active;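 active means duplicate-averaged ratio beyond 3 SD from buffer wells, up or down, though filed actives are nearly all decreases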
# A number is an active result; i = inactive; nt = no result shown.
SMILES,CHT allo act,CHT block,TMEM16A act,TMEM16A inh,CHT activ conf,HEK293 MP dye
N#Cc1cc([N+](=O)[O-])ccc1NCCCn1ccnc1,7.3,i,i,i,62,-59
CC(=O)c1c(C)[nH]c(C(=O)OCc2ccc([N+](=O)[O-])cc2)c1C,i,i,i,i,nt,nt
Cc1ccc(C(=O)C[n+]2cccc3cc(C)ccc32)cc1,i,i,i,i,38,-35
Cc1nnc2n(C)c(=O)c3c4c(sc3n12)COC(C)(C)C4,6.46,i,i,i,74.2,-72.4
Cc1cccn2c(=O)c(C=C(C#N)C#N)c(N3CCN(c4ccccc4)CC3)nc12,i,i,i,i,nt,nt
Cc1ccc(S(=O)(=O)N2CCN(c3ccccc3)CC2)s1,nt,nt,i,nt,nt,nt
CN(CCOc1ccccc1)CC(=O)Nc1ccc(Cl)c(S(=O)(=O)N(C)C)c1,7,i,i,i,i,i
O=C(Nc1nccs1)C1CC=CCC1C(=O)OCC(F)(F)C(F)F (stereo not given),nt,nt,i,nt,nt,nt
CCOc1ccc(CCNC(=O)CSc2nnnn2C)cc1OCC,i,i,i,i,nt,nt
NC(N)=Nc1nc(-c2ccccc2)c2ccccc2n1,8.1,i,i,i,24,-52
CCOC(=O)Cn1c2c(c(=N)c3c1CCC3)CCC2,i,i,i,i,23.4,-47.5
O=C(CSc1ccccn1)Nc1ccc2[nH]c(=O)[nH]c2c1,nt,nt,i,nt,nt,nt
CCOC(=O)c1c[nH]c2c3c(ccc2c1=O)CCCC3,i,i,i,i,nt,nt
Clc1ccc(C[n+]2cc(-c3ccccc3)n3c2CCC3)cc1Cl,7.8,i,i,i,18,-27
COc1ccc(C(CCNC(C)c2ccccc2)c2ccc(F)cc2)cc1 (stereo not given),i,i,i,i,44,i
Cc1c2cccn2cc[n+]1C,6.57,i,i,i,57.8,-52.5
COc1ccc(CNC(=O)C2CC(c3cccc(OC)c3)=NO2)cc1 (stereo not given),i,i,i,i,nt,nt
CCOC(=O)c1cc2c(=O)n3ccccc3nc2n(CC2CCCO2)c1=NC(=O)/C=C/c1ccccc1 (stereo not given),i,i,i,i,14.8,i
COc1ccc(C(=O)COC(=O)c2ccccc2O)c(OC)c1,nt,nt,i,nt,nt,nt
Cc1nnc(Nc2ccc3c(c2)ncn3C)c2ccccc12,i,i,i,i,33.0,-47.3
CCCCCn1c2c(c(=N)c3ccccc31)CCC2,6.7,i,i,i,40.7,-64.7
O=[N+]([O-])c1ccc(C[n+]2cc(-c3ccc(Cl)c(Cl)c3)n3c2CCCCC3)cc1,i,i,i,i,34,-33
CCCCN(CC)CCNC(=O)CN(C)S(=O)(=O)c1ccc2c(c1)c(=O)n(C)c(=O)n2C,i,i,i,i,32.2,-34.3
CC(NC(=O)C1CCN(c2nnc(N3CCCC3=O)s2)CC1)c1ccccc1 (stereo not given),i,i,i,i,nt,nt
O=C1N[C@H]2CC=C[C@H]2Nc2ccccc21,nt,nt,i,nt,nt,nt
SMILES,CHT allo act,CHT block,TMEM16A act,TMEM16A inh,CHT activ conf,HEK293 MP dye
COc1cc(-c2nnc(SCC(=O)N(Cc3ccccc3)C(C)(C)C)o2)cc(OC)c1OC,7.9,i,i,i,i,i
NC1C2CN(c3nc4c(cc3F)c(=O)c(C(=O)O)cn4-c3ccc(F)cc3F)CC12 (stereo not given),7.92,i,i,i,60.0,-66.6
CCOC(=O)Nc1nc(-c2ccccc2)c(C(=O)c2ccc(Cl)cc2)s1,i,i,i,i,35,i
COc1cc(Nc2c3c(nc4ccccc24)CCCC3)cc(OC)c1OC,i,i,i,i,44.6,-48.7
COc1ccc(CNCCC(c2ccccc2)c2ccc(OC(C)C)cc2)cc1OC (stereo not given),7.5,i,i,i,i,i
COc1ccc(-c2nnc3ccc(SCC(N)=O)nn23)cc1OC,i,i,i,i,31,-31
CCOC(=O)c1c(CN(C)C)oc2cc(CN(C)C)c(O)c(CSc3ccccc3)c12,i,i,i,i,nt,nt
N#CC1(Cc2ccc([N+](=O)[O-])cc2)c2ccccc2C=CN1C(=O)c1ccccc1 (stereo not given),i,i,i,i,27.4,i
Cc1nc(SCC(=O)NC(=O)NCc2ccco2)nc(C)c1C,i,i,i,i,nt,nt
O=C(NCCCn1ccnc1)c1cc(-c2ccncc2)nc2ccccc12,6.32,i,i,i,59.9,-59.3
COCCCNC(=O)/C(C#N)=C/c1c(N2CCN(c3ccc(OC)cc3)CC2)nc2c(C)cccn2c1=O,i,i,i,i,nt,nt
O=C1c2cnc3nc(SCc4ccc(Cl)cc4)nn3c2CC2c3ccccc3CCN12 (stereo not given),6.95,i,i,i,i,i
Cc1nn2cnc3sc4c(c3c2nc1=O)CCCC4,6.6,i,i,i,40,-46
Cc1c(N(C)S(=O)(=O)c2ccc(Cl)c(C(=O)NCC(C)(C)N3CCOCC3)c2)c(=O)n(-c2ccccc2)n1C,nt,nt,i,nt,nt,nt
CCOC(=O)c1c(CSc2ccsc2)n(C)c2cc(Br)c(O)c(CN(C)C)c12,6.8,i,i,i,40,i
Cc1sc2c3ccsc3ccc2[n+]1C,10.3,i,i,i,66.2,i
Cc1cc(NCCOCCO)n2c(nc3ccccc32)c1C#N,i,i,i,i,51,-59
COc1ccc(NC(=O)C2CCN(c3ncnc4c3nc3n4CCCCC3)CC2)c(OC)c1,i,i,i,i,nt,nt
Cc1cccc2nc(-c3ccco3)c(Nc3ccc4c(c3)OCO4)n12,i,i,i,i,nt,nt
COc1ccc(C(=O)N2CCCC(CCC(=O)NCc3ccccc3F)C2)c(OC)n1 (stereo not given),i,i,i,i,nt,nt
COc1ccc(N=CC2CCCCC2=O)c([N+](=O)[O-])c1 (stereo not given),nt,nt,i,nt,nt,nt
Cc1ccc(S(=O)(=O)N2CCN(C(=O)CN3CCOCC3)C2c2ccccc2)cc1 (stereo not given),8.05,i,i,i,i,i
CCCC12CN(C(=O)c3ccc([N+](=O)[O-])cc3)CC(C)(CN(C(=O)c3ccc([N+](=O)[O-])cc3)C1)C2=O,i,i,i,i,44.7,i
CCOC(=O)c1sc2nccc(N(C)C)c2c1N=CN(C)C,7.2,i,i,i,60,-52
O=C1CCN(Cc2cccnc2)CCN1[C@H](CO)Cc1ccccc1,i,i,i,i,nt,nt
CN(C)CCSc1nnc2sc3ccccc3n12,6.58,i,i,i,57.5,-54.9
O=c1[nH]c2cc(Cl)c(Br)cc2o1,nt,nt,i,nt,nt,nt
Nc1nc(SCC(=O)Nc2ccccc2)[nH]c(=O)c1-c1ccccc1,i,i,i,i,nt,nt
Cc1ccc(S(=O)(=O)N(C(=N)N)c2nc(N(C)C)nc(N(C)C)n2)cc1,i,i,i,i,nt,nt
CC(CNc1ccc(Cl)cc1)(CNc1ccc(Cl)cc1)[N+](=O)[O-],nt,nt,i,nt,nt,nt
